# Results published in PubChem BioAssay AID743279 (National Center for Advancing Translational Sciences (NCATS), 2014).
# The campaign covered roughly 360,000 compounds. About 17,000 (4.7%) were called active. Not shown: some 5% with an inconclusive outcome. The list comes from a sample in which actives are over-represented; it also holds similar structures and randomly drawn compounds. Values without a mark were called inactive. No stated cut-off is given here; in the data, active means activity change below about -50%; inconclusive means mostly about -30% to -49%; inactive means weaker than that.
# Assay: qHTS for Inhibitors of Inflammasome Signaling: IL-1-beta AlphaLISA Primary Screen
# Settings: THP-1 LPS/ATP IL-1B secretion, 16 h; at 57.5 µM, stronger effect = lower value
# Description: Inflammasomes are a set of intracellular multi-protein complexes that enable autocatalytic activation of inflammatory caspases and drive the innate immune response to counter harmful agents. […] A qHTS assay, based on AlphaLISA technology, was developed to screen the Molecular Libraries Small Molecule Repository (MLSMR) to look for novel inflammasome inhibitors. The assay detects IL-1B using AlphaLISA anti-IL-1B acceptor and donor beads. A decreased emission signal, indicating reduced IL-1B secretion, is the desired outcome for this assay. NIH Chemical Genomics Center [NCGC] NIH Molecular Libraries Probe Centers Network [MLPCN] MLPCN Grant: MH095513 Assay Provider: Shyam Biswal Ph.D., Johns Hopkins University Immunity. 2012 Jul 27;37(1):85-95. PMID: 22819042 [2] Curr Pharm Des. 2012;18(16):2320-8. PMID: 22390695
# Three microliters containing 3000 THP-1 cells were dispensed into the wells of solid, white, tissue culture treated Greiner 1,536-well plates. Library compounds and positive control, Glyburide, were pin-transferred (23 nL) by a Kalypsys pin-tool equipped with a 1,536-pin array, resulting in final compound concentration ranges of 2.5 nM to 57.5 uM. After 1 hr of cell culture incubation (37 °C, 5% CO2), 1 microL of 1 microg/mL lipopolysaccharide (250 ng/mL, final) and 5 mM ATP (1.25 mM, final) were added to stimulate the cells. After 16 hr of cell culture incubation with the compounds, 1.5 uL of anti-IL-1B acceptor beads (6 ug/mL, final) and biotinylated antibody (0.6 nM, final) were added to the plate, followed by a 1 hr incubation at ambient temperature. To detect the secreted IL-1B, 1.5 uL of AlphaLISA SA-Donor beads (24 ug/mL, final) were added, followed by 30 min of incubation in the dark at ambient temperature. The AlphaLISA signal was read by a PerkinElmer EnVision plate reader with an ultrasensitive luminescence detector and 1536 Plate HTS AlphaScreen aperture (excitation of 680nm and emission of 615nm).
# On the % scale 0 is the no-effect control and ±100 the full control effect.
row,SMILES,activity change
1,CC(=O)Nc1ccc(NC(=O)COC(=O)c2ccccc2C(=O)c2ccccc2)cc1,-29.6%
2,CCN1CCN(C(=O)CCN2C(=O)c3ccccc3C2=O)CC1,15.8%
3,O=C(Cc1ccc(Cl)cc1)c1ccccc1,-14.1%
4,Cc1nc2ccccc2c(C(=O)O)c1-c1ccccn1,12.8%
5,Nc1scc(-c2ccncc2)c1Cl,-0.276%
6,C#CCOc1ccc(/C=C2/C(=O)NN(c3ccccc3)C2=O)cc1OC,11.3%
7,COc1ccc(-c2nn(-c3ccccc3)cc2CN2CCCO2)c(F)c1,-28.9%
8,CC1CCCN(C(=O)Cn2c(=O)oc3cc(S(=O)(=O)N4CCCCC4C)ccc32)C1 (configuration not stated),11.7%
9,C[C@@H]1CN([C@H](C)CO)C(=O)CCCn2cc(nn2)CO[C@H]1CN(C)S(=O)(=O)c1ccc(Oc2ccccc2)nc1,17.8%
10,CC(=O)Nc1ccc(NC(=O)COc2ccc(-c3ccccc3)cc2)cc1,-15.4%
11,CN(C)c1nc(=Nc2cccc(Cl)c2)ss1,-9.51%
12,O=C(Nc1ccccc1)c1nnsc1S(=O)(=O)c1ccc(Cl)cc1,-53.3% (active)
13,COc1ccc(Cc2nnc(NC(=O)Cc3cccs3)s2)cc1,20.9%
14,Cc1ccc(CNC(=O)CCNC(=O)Cn2ccc3ccccc3c2=O)cc1,-21.6%
15,CN(C)CCCN1C(=O)CSC1c1ccc([N+](=O)[O-])cc1 (configuration not stated),36.5%
16,CC(C)c1ccc(-c2nn[nH]n2)cc1,-4.8%
17,O=C1CSC(=S)N1/N=C/c1ccc(O)c([N+](=O)[O-])c1,23.5%
18,CCN1CN(Cc2ccccc2)CNC1=S,0.299%
19,COC(=O)Cn1nc(-c2ccccc2)c2cc(Cl)ccc21,-6.25%
20,CC(=O)OCCN(CCCn1c(-c2ccncc2)nc2ccccc21)c1nc(-c2ccc(C)cc2)cs1,14.2%
21,Cc1ccc2cccc(OCCCOc3ccccc3CO)c2n1,-5.38%
22,COc1ccc(-n2cc(CN(C)Cc3n[nH]c(=O)[nH]3)c(-c3cccc(F)c3)n2)cc1,-3.96%

row,SMILES,activity change
1,O=C(COC(=O)c1ccc(S(=O)(=O)N2CCCCCC2)cc1)Nc1ccccc1C(F)(F)F,23%
2,O=S1(=O)CC(N2CCN(Cc3ccccc3F)CC2)CN1Cc1cn(Cc2ccccc2)nn1 (configuration not stated),14%
3,C=CCCC(=O)N1C[C@H]2CON(C)[C@H]2C[C@H]1c1cccc(Nc2ccccc2)c1,-2.63%
4,N#Cc1ccc(-c2nc3c(Cl)cc(C(F)(F)F)cn3c2Cc2ccccc2C(F)(F)F)cc1,23.1%
5,CC1(C)O[C@@H]2CC3C4C[C@H](F)C5=CC(=O)C=CC5(C)C4C(O)CC3(C)[C@]2(C(=O)CO)O1 (some centres not stated),-54.9% (active)
6,Cc1ccc(Sc2ccc(NC(=O)c3ccc(F)cc3)cc2C#N)cc1,10.9%
7,O=C(NNC(=O)c1ccccc1O)c1ccccc1O,67.1%
8,O=c1[nH]cnc2c1c(-c1ccccc1)cn2-c1ccc(F)cc1,-91.8% (active)
9,CCc1nc2ccc(C(=O)NC3CCN(Cc4ccccc4)CC3)cn2c1N(C)CCN1CCOCC1,-15.7%
10,Cc1cccc(C(=O)N2CCN(S(=O)(=O)N3CCCCC3)CC2)c1,0%
11,COc1cccc(CNC(=O)CN2C(=O)NC(Cc3ccccc3)(c3ccccc3)C2=O)c1 (configuration not stated),-58.8% (active)
12,CCn1c2ccccc2c2cc(NC(=O)C/C(C)=N/NC(=O)c3ccccc3N)ccc21,25.4%
13,Cc1ccc(OCC(=O)Nc2ccccc2C(=O)NC2CC2)cc1C,0%
14,CCN1C(=O)CS/C1=N\c1nccs1,-5.9%
15,O=C(Nc1cccc(C(F)(F)F)c1)c1ccc(N2CCNCC2)c([N+](=O)[O-])c1,-82.2% (active)
16,COc1ccc2cc(C(=O)O)n(CC(=O)c3ccccc3)c2c1,0%
17,CCCCN1Cc2c(nc3cc(-c4ccccc4)[nH]n3c2=O)C1=O,13%
18,COc1cccc(Nc2nc(N)c([N+](=O)[O-])c(NCc3ccco3)n2)c1,-69.4% (active)
19,O=S(=O)(Nc1ccc(O)c2ccccc12)c1ccc(OC(F)(F)F)cc1,-70.3% (active)
20,COc1ccc(CC(N)c2csc(NC(=O)NC(c3ccccc3)c3ccccc3)n2)cc1 (configuration not stated),-61.5% (active)
21,CCOC(=O)N1CCN(C(=O)C[C@@H]2C[C@@]3(C(=O)OC)CCCCC=C3N(CCC3=CCCCC3)C2=O)CC1,-20.9%
22,CN1CCN(C(=O)c2ccc(-c3cc4nc(NCc5cccnc5)n(C)c(=O)c4s3)cc2)CC1,-15.2%

row,SMILES,activity change
1,O=C(Nc1ccc(Cl)c(C(F)(F)F)c1)C1Cc2c(-c3ccccc3Oc3ccccc3)ccnc2O1 (configuration not stated),-13.9%
2,COC1(C2=NCCN2)COc2ccccc2O1 (configuration not stated),6.63%
3,CN(CC(=O)Nc1cccc(F)c1)C(=O)C1=COCCO1,2.81%
4,Cc1cc(Nc2ccc(Br)cc2)nc2ccccc12,-5.96%
5,CCOC(=O)c1oc2c(CN3CCN(C)CC3)c(O)ccc2c(=O)c1-c1ccc(Br)cc1,2.61%
6,O=S1(=O)CC(N2CCN(CCO)CC2)CN1C1CCCC1 (configuration not stated),-8.55%
7,CCOC(=O)[C@]12CCCC=C1N(CCC1=CCCCC1)C(=O)[C@H](CC(=O)N1CCCCC1)C2,19.5%
8,Cc1ccc(N2C(=O)SC(N(CC(=O)O)c3ccc(C)cc3)C2=O)cc1 (configuration not stated),18.1%
9,COCCCNC(=O)c1ccc(-c2c(C)noc2C)c2ccoc12,46.4%
10,COc1cc(/C=C2/C(=O)ON=C2C)ccc1OCc1cccc(F)c1,-6.27%
11,CCC1OC(C2CC2)CC2=C1C(=O)OC(C)(C)O2 (configuration not stated),29.6%
12,CSc1ccccc1NC(=O)c1ccc2c(c1)CCN2S(C)(=O)=O,-9.72%
13,Cc1ccc2c(N)c(C(=O)c3ccccc3)sc2n1,-69.1% (active)
14,Cc1nn(-c2ccccc2)c(C)c1/C=C/C(=O)OC(C)C(N)=O (configuration not stated),9.76%
15,O=C(/C=C(O)/C=C/c1ccc(O)cc1)/C=C/c1ccc(O)cc1,-22.4%
16,CC(=O)N1Cc2cc(C(=O)NCc3cccc(F)c3)nc(-c3cccc(C4=CCCC4)c3)c2[C@H]1CCO,-67.2% (active)
17,Cc1cc(C)c(S(=O)(=O)NN=C2c3ccccc3[C@H]3Cc4csc[n+]4[C@@H]23)c(C)c1,-3.78%
18,CC1(C(=O)NS(=O)(=O)c2cccc(OC(F)F)c2)CCN1C(=O)C1CC1 (configuration not stated),0%
19,CC[C@@H]1CC2=C(C(=O)OC(C)(C)O2)[C@@H](CC)O1,22.9%
20,CCc1nc2c(OCCOc3ccc(F)cc3)cccn2c1N(C)C(=O)c1ccccc1F,-11.7%
21,Cc1cccc(NC(=O)c2nc[nH]c2C(=O)NCC(=O)OCc2ccccc2)c1,5.22%
22,Cc1cccc(-c2ncc(CN3CCC(CO)(CCCc4ccccc4)CC3)cn2)c1,-19.1%

row,SMILES,activity change
1,COc1cc(/C=C/c2ccc(/C=C/c3cc(OC)c(OC)c(OC)c3)cc2)cc(OC)c1OC,94.5%
2,CCC(=O)OCc1c(C(F)(F)F)nn(C)c1Oc1cccc(C(F)(F)F)c1,2.89%
3,CSc1ccc(CN2CCC2(C)C(=O)NCc2ccccc2Br)cc1 (configuration not stated),35.5%
4,COc1ccc(Cl)cc1NC(=O)NCC1CCN(Cc2ccccc2F)CC1,-22.8%
5,COc1ccc(NC(=O)C[C@H]2C(=O)N(CCc3ccccc3)C[C@@H]2C)cc1,-9.78%
6,Cc1ccc(Cn2c(C)nc3c(c2=O)c2nc4ccccc4nc2n3Cc2ccco2)cc1,-83.5% (active)
7,CCc1nc2c(OCCc3cccc(OC)c3)cccn2c1N(C)C(=O)c1ccc(C)cc1,-7.64%
8,FC(F)(F)Oc1ccccc1C(c1nnnn1C1CCCCC1)N1CCN(C/C=C/c2ccccc2)CC1 (configuration not stated),-26.5%
9,CC(CN1CCCCC1)c1ccccc1 (configuration not stated),11.2%
10,COc1ccccc1N1CCN(/N=C/c2ccc(O)cc2O)CC1,-21.9%
11,O=C(/C=C/c1ccccc1)c1ccccc1O,-85.5% (active)
12,COc1ccc(-c2cc(NC(C)=O)c3ncc(-c4cc(OC)c(OC)c(OC)c4)n3c2)cn1,41.4%
13,CC(C)C[C@H]1CNC(=O)C(=O)N1C[C@H]1CCCN1C[C@H](Cc1ccc(O)cc1)N1C[C@H](CC(C)C)N(CC2CCCCCC2)C(=O)C1=O,-60.7% (active)
14,COCCNC(=O)COc1ccc(N(C)S(=O)(=O)c2ccc3ccccc3c2)cc1,22.7%
15,O=Cc1cn(CCOc2ccc(F)cc2)c2ccccc12,-5.47%
16,O=C(NCC1CCCCC1)NCC1CCCCC1,5.16%
17,CCn1cc(C(=O)NCCCN2CCCCCC2)c(=O)c2cc(S(=O)(=O)N3CCc4ccccc4C3)ccc21,-60.8% (active)
18,CCN(C(=O)COC(=O)c1cc(NS(=O)(=O)c2ccc(Cl)c([N+](=O)[O-])c2)ccc1O)C1CCCCC1,-98.5% (active)
19,O=C(NNc1c2ccccc2nc2ccccc12)c1cc2ccccc2cc1O,-60.2% (active)
20,CCN(CCCNC(=O)CSc1cc(=O)n(C)c2cc(Cl)ccc12)Cc1ccccc1,-66.3% (active)
21,O=S(=O)(c1ccc(Cl)cc1)c1nc(-c2ccco2)oc1N1CCCCC1,-10.9%
